Data on 67 compounds can be found in ChEMBL document CHEMBL4808148, “HDAC6 screening dataset using tau-based substrate in an enzymatic assay yields selective inhibitors and activators” (2021).

For experiment [1], the target named is T1, Protein deacetylase HDAC6 (Homo sapiens) (UniProt Q9UBN7).
T1 sequence (whole entry): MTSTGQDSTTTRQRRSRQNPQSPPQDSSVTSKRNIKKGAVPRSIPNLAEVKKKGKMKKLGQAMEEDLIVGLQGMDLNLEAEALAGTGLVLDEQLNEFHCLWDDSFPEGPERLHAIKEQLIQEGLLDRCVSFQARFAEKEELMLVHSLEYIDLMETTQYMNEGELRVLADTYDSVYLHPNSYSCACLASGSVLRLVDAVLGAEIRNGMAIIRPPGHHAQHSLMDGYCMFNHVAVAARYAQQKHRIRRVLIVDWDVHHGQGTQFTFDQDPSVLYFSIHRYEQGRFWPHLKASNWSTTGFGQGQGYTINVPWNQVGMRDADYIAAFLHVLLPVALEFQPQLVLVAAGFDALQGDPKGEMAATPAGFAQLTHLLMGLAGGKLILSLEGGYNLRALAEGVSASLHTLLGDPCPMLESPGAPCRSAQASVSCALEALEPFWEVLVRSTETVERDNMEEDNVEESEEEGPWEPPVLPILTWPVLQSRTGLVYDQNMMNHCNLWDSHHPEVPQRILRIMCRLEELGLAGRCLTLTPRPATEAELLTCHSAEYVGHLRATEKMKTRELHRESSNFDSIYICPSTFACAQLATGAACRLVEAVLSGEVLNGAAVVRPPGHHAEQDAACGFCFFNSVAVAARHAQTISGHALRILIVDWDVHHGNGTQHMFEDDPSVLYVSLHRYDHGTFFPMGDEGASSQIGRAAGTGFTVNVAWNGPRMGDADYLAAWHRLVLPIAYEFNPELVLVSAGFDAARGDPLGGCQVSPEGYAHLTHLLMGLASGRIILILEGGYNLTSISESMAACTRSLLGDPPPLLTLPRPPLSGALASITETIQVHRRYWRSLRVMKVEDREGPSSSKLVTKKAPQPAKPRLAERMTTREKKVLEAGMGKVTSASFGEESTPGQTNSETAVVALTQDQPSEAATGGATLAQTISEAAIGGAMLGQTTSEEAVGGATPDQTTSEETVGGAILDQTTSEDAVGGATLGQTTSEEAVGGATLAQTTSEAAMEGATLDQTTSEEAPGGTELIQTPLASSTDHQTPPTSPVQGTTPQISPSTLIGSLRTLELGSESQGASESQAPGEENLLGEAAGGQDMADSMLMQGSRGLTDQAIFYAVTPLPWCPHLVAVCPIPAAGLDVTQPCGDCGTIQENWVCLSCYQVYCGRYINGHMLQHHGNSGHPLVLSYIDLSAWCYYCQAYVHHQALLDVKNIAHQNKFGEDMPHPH
The following applies: at 10 µM.

For experiment [2], the target named is Protein deacetylase HDAC6 (Homo sapiens) (UniProt Q9UBN7). The following applies: at 10 µM. The source holds these as a separate data set.

“And” between values parts separate entries of the source, which are not always exact repeats. Equal values may be shown once. Screen size: about 5,600 compounds; about 390 (7%) showed an effect of 50% or more. For the sample, strong results were picked, then their nearest neighbours and some compounds at random.

Broadly, the inhibition is the change of the read-out against control, counted positive when it falls. In the case of `O=C(Nc1cccnc1)c1cc(-c2ccnc(F)c2)ccc1OCc1ccccc1`, in experiment [1], the inhibition was 9.93%.
The same measure, in the same setting: with `CCOc1ccc2nc(S(N)(=O)=O)sc2c1` the figure was 25.8%.
On the same count and under the same terms, with `Cc1ccc(C(=O)Nc2cccc(C(F)(F)F)c2)cc1Nc1nc(-c2cccnc2)nc2c1cnn2C` the figure was 17.5%; with `O=C(CN1CCNCC1)NC1CCCCC1`, 18.3%; with `O=C(Cc1ccc(-c2ccccc2)cc1)Nc1ccccn1`, 56.6%.
For the compound `CC(C)NC(=O)COc1cccc(-c2nc(Nc3ccc4[nH]ncc4c3)c3ccccc3n2)c1`, in experiment [1], the inhibition is 4.77%.
Consider `COc1ccc([C@@H]2CC(=O)c3c(O)cc(O[C@@H]4O[C@H](CO[C@@H]5O[C@@H](C)[C@H](O)[C@@H](O)[C@H]5O)[C@@H](O)[C@H](O)[C@H]4O)cc3O2)cc1O`, for which the inhibition in experiment [1] was 14.3%.
Take `N[C@@H](Cc1ccc(B(O)O)cc1)C(=O)O`: the inhibition in experiment [1] stood at 0.83%.
As to `CN1CCN(CCCN2c3ccccc3Sc3ccc(S(=O)(=O)N(C)C)cc32)CC1`, in experiment [1], the inhibition was -2.89%.
As for `COc1ccccc1OCC(O)COC(N)=O` (configuration not stated), in experiment [1], the inhibition was found to be 75.6%.
Turning to `CCCCCCCC/C=C\CCCCCCCC(=O)N[C@@H](CO)Cc1ccc(O)cc1`, in experiment [1], the inhibition amounted to 27.9%.
Regarding `CN(C)CCCN1c2ccccc2CCc2ccc(Cl)cc21`, in experiment [1], the inhibition stood at 7.48%.
As for `Cc1csc(S(=O)(=O)N(CC(C)C)c2cc3c(cc2OCc2ccc(C(=O)O)cc2)CCC3)n1`, in experiment [1], the inhibition turned out to be 1.78%.
For the compound `OC[C@H]1OC(O)[C@H](F)[C@@H](O)[C@H]1O` (some centres not stated), in experiment [1], the inhibition worked out at -0.45%.
Same read-out and setting: with `CN1CCCN=C1/C=C/c1cccc(O)c1` the figure was 74.1%; with `CCOc1ccc(-n2c(C(C)N(Cc3cccnc3)C(=O)Cc3ccc(OC(F)(F)F)cc3)nc3ncccc3c2=O)cc1` (racemic), 6.86%.
Still for that read-out and setting: to `CN(C(=O)CCCOc1ccc2[nH]c(=O)ccc2c1)C1CCCCC1` belongs -1.06%; to `Cc1cc(CC(C)CC(C)(C)C)n(O)c(=O)c1` (configuration not stated), -5.15%.
As to `COc1ccc(-c2nc(N3CCOCC3)c3sc(CN(C)c4ncc(C(=O)NO)cn4)cc3n2)cn1`, the inhibition in experiment [1] was 98%.
Still for that read-out and setting: to `CCOc1ccc(-c2nc(-c3cccc4c3CCC4NCCO)no2)cc1OCC` (configuration not stated) belongs 26.2%.
Same read-out and setting: to `COc1ccc2c(C(=S)N(C)CC(=O)O)cccc2c1C(F)(F)F` belongs 8.32%; to `Cn1cc(CCn2cnc(-c3cnn(C)c3)c2-c2ccc(C#N)cc2)cn1`, 15%.
As to `COc1cc(C(C)=O)ccc1O`, in experiment [1], the inhibition is 8.46%.
Take `CCN1C(=O)NC(c2ccccc2)C1=O` (configuration not stated): in experiment [1], the inhibition is 22.6%.
Same read-out and setting: with `C=CC(C)(C)c1cc(/C=C/C(=O)c2ccc(O)cc2)c(OC)cc1O` the figure was 75.1%.
Still for that read-out and setting: to `COc1cc2c(cc1NS(=O)(=O)c1ccc(Br)cc1C)n(C)c(=O)n2C` belongs 19.4%.
Sodium stibogluconate, CHEMBL2079699: in experiment [2], the inhibition was 0.83%.
Take `CC(=O)SCC(Cc1ccccc1)C(=O)NCC(=O)OCc1ccccc1` (configuration not stated): the inhibition in experiment [1] was 3.61%.
Same read-out and setting: with `O=C(Nc1ccccc1)Nc1ccc(-c2ccc(C(=O)[C@@H]3CCC[C@H]3C(=O)O)cc2)cc1` the figure was 4.7% and 12.5%; with `c1ccc2sc(SN3CCOCC3)nc2c1`, 58.2%; with `CCCCC(=O)NCCc1c(Cc2ccccc2)[nH]c2ccccc12`, -8.08%.
`O[C@@H]1[C@H](O)[C@@H](CCl)O[C@H]1n1cnc2c(NC3CC4CCC3C4)ncnc21` (mixture of isomers): the inhibition in experiment [1] stood at 17.3%.
The same measure, in the same setting: with `CC(C)(C)NC(=O)[C@@H]1CN(Cc2cccnc2)CCN1C[C@@H](O)C[C@@H](Cc1ccccc1)C(=O)N[C@H]1c2ccccc2C[C@H]1O` the figure was 1.38%.
In the case of `CCOC(=O)Nc1ccc2c(c1)N(C(=O)CN(CC)CC)c1ccccc1CC2`, the inhibition in experiment [1] came to 18.9%.
Turning to `COc1ccccc1N1CCN(CCCCNC(=O)c2ccc(-c3ccc(C(C)=O)cc3)cc2)CC1`, the inhibition in experiment [1] stood at 1.38%.
`C=CC(=O)Nc1cc2c(Nc3ccc(F)c(Cl)c3)ncnc2cc1OCCCN1CCOCC1`: in experiment [1], the inhibition stood at 9.13%.
In the case of `CCOC(=O)c1ccc(N)cc1`, in experiment [1], the inhibition worked out at 16.9%.
Regarding `O=C(O)CCCCCCCCC(=O)O`, the inhibition in experiment [1] was 0.61%.
Mangafodipir (trisodium), CHEMBL5308448: the inhibition in experiment [2] was found to be 18%.
Take NKP-1339, CHEMBL5308480: the inhibition in experiment [2] was determined as 34.9%.
Same read-out and setting: to hemin, CHEMBL5308479 belongs 56.4%.
Turning to `Cc1coc2c1C(=O)C(=O)c1c-2ccc2c(C)cccc12`, the inhibition in experiment [1] was found to be 93.9%.
For `COC(=O)Nc1ccc2[nH]cc(CCNC(C)=O)c2c1`, the inhibition in experiment [1] is 44.5%.
Same read-out and setting: to `Cc1cccc(Nc2nc(-c3ccncc3)cs2)c1` belongs 91.1%; to `COc1ccc(CNC(=O)c2sc3nc(C)cc(C)c3c2N)cc1`, 2.68%.
Still for that read-out and setting: with `CCn1c(=O)/c(=C2\Sc3ccccc3N2C)s/c1=C\c1cccc[n+]1CC` the figure was 3.58%; with `CCCn1c(=O)c2nc(C34CC5CC(CC3C5)C4)[nH]c2n(CCC)c1=O`, 2.81%; with `CCCN(C/C=C/I)C1CCc2cccc(O)c2C1` (configuration not stated), 14.4%.
As for `N#Cc1c(N)nc(SCc2ncc[nH]2)c(C#N)c1-c1ccc(O)cc1`, the inhibition in experiment [1] stood at 54.7%.
On the same count and under the same terms, with `COc1ccc2c(c1)N(C[C@H](C)CN(C)C)c1ccccc1S2` the figure was 14.6%; with `CCOc1ccccc1C(=O)O`, 0.84%; with `COc1cc2c(cc1C(F)(F)F)N(C(=O)Nc1cc(F)cc(-c3cccnc3)c1)CC2`, -6.46%.
For `OCCN1CCN(CCCN2c3ccccc3Sc3ccc(Cl)cc32)CC1`, the inhibition in experiment [1] came out at 36.5%.
Take `CC(=O)OCC(=O)[C@@]1(O)[C@@H](C)C[C@H]2[C@@H]3CCC4=CC(=O)C=C[C@]4(C)[C@@]3(F)[C@@H](O)C[C@@]21C`: the inhibition in experiment [1] was determined as 8.96%.
As to `O=C(CCCc1ccc(-c2ccccc2F)cc1)Nc1ccc(O)cc1`, the inhibition in experiment [1] amounted to 24%.
The same measure, in the same setting: with `Cc1ccc(-n2sc(=O)n(Cc3ccc(F)cc3)c2=O)cc1` the figure was 41.5%; with `N#CC1(c2ccc(NC(=O)c3cccnc3NCc3ccncc3)cc2)CCCC1`, 51.4%.
In the case of `Nc1ccc(-c2nc3ccc(-c4nc5ccc(N)cc5[nH]4)cc3[nH]2)cc1`, the inhibition in experiment [1] was found to be 61.9%.
Still for that read-out and setting: with `CN(C)CCOc1cc(-c2cn[nH]c2)ccc1NC(=O)C1COc2ccccc2O1` (configuration not stated) the figure was 55.4%.
Take `CS(=O)(=O)c1ccc(-c2cc(Br)sc2-c2ccc(F)cc2)cc1`: in experiment [1], the inhibition turned out to be -5.78%.
Consider `CC/C(=C(/CC)c1ccc(O)cc1)c1ccc(O)cc1`, for which, in experiment [1], the inhibition is 19.4%.
Same read-out and setting: with `COc1ccc(Cl)cc1NC(=O)Nc1cc(C)nc2ccccc12` the figure was 16.6%; with `CC1(C)S[C@@H]2[C@H](/N=C/N3CCCCCC3)C(=O)N2[C@H]1C(=O)O`, 7.48%; with `NS(=O)(=O)C#Cc1ccccc1`, -0.7%.
In the case of `CC(C)(C)c1cc(O)c(C(C)(C)C)cc1O`, the inhibition in experiment [1] is 10.7%.
As for `N#Cc1cccc(-c2nc(-c3cccnc3)no2)c1`, the inhibition in experiment [1] was found to be 19.8%.
The same measure, in the same setting: to `Nc1nc(N)c2nc(-c3cccc(O)c3)cnc2n1` belongs 88.7%.
